# Results from PubChem BioAssay (EPA / NIEHS).
# Records with an inconclusive call do not appear. Activity calls are given as the source filed them. How the source made its calls, unless noted: active means hit-call score of the fitted dose curve at least 0.9, where 1 is the maximum; inactive means score below 0.9.
# How the values were obtained:
# [1] = read-out: Monokine induced gamma interferon (MIG), CXCL9 (gene 4283); assay: BSK_SAg_MIG: BioMAP Diversity Plus: SAg Assay for Monokine induced gamma interferon (MIG) Biomarker Activity (AID 2283092); conditions: primary human HUVEC with PBMC; actives raise or lower the signal
# Procedure, shortened: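 ELISA readout of MIG/CXCL9; primary human umbilical vein endothelial cells co-cultured with peripheral blood mononuclear cells; 24 h post-dose; gain/loss fit vs DMSO baseline.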
# [2] = BSK_SAg_PBMCCytotoxicity: PBMC Cytotoxicity Assessment in the BioMAP Diversity Plus: SAg Assay (AID 2283093); conditions: primary human HUVEC with PBMC;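 further: PBMC viability measured as Alamar Blue reduction fluorescence at 546/580 nm; fitted both ways against DMSO so a hit may be loss or gain of signal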;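 on AC50: PBMC superantigen activated with SEB plus TSST-1 one hour after compound addition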
# Procedure, shortened: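 Compound added to 75,000 PBMC/well for 1 h; SEB and TSST-1 then added at 20 ng/mL final each; 90 h incubation; Alamar Blue 6 h; read 546/580 nm ex/em. Activity fitted bidirectionally relative to DMSO baseline.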
# [3] = read-out: Interleukin-8 (IL8), CXCL8 (gene 3576); assay: BSK_SAg_IL8: BioMAP Diversity Plus: SAg Assay for Interleukin-8 (IL8) Biomarker Activity (AID 2283094); conditions: primary human HUVEC with PBMC; actives raise or lower the signal
# Procedure, shortened: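 Human umbilical vein endothelial cells co-cultured with peripheral blood mononuclear cells; IL-8 measured by ELISA 24 h after chemical dosing. Bidirectional concentration-response fitting used DMSO as negative control and activity baseline.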
# [4] = BSK_SAg_Proliferation: Cell Proliferation Assessment in the BioMAP Diversity Plus: SAg Assay (AID 2283095); conditions: primary human HUVEC with PBMC;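 further: relative cell number as total protein by SRB absorbance in sub-confluent culture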
# Procedure, shortened: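 Human umbilical vein endothelial cells co-cultured with peripheral blood mononuclear cells; total protein measured by sulforhodamine B staining (0.1% SRB after 10% TCA fixation), absorbance at 560 nm, at 96 h. Bidirectional fit against DMSO baseline.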
# [5] = BSK_SAg_SRB: Viability Assessment in the BioMAP Diversity Plus: SAg Assay (AID 2283096); conditions: primary human HUVEC with PBMC;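 further: cells read one day after compound addition; hits may be either gain or loss of signal compared with DMSO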
# Procedure, shortened: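 Total protein by sulforhodamine B staining, 24 h after dosing, in HUVEC–PBMC co-culture; DMSO-referenced bidirectional fitting.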
# [6] = target: human CYP2C9, CYP2C9 (gene 1559) (UniProt P11712); assay: NVS_ADME_hCYP2C9: NovaScreen (NVS) CYP450-related Enzyme Activity (ADME) Assay for human CYP2C9 (AID 2283108; active means hit-call score of the fitted dose curve at least 0.9, where 1 is the maximum)
# Chain of human CYP2C9, CYP2C9 (gene 1559) (P11712 whole entry, looked up): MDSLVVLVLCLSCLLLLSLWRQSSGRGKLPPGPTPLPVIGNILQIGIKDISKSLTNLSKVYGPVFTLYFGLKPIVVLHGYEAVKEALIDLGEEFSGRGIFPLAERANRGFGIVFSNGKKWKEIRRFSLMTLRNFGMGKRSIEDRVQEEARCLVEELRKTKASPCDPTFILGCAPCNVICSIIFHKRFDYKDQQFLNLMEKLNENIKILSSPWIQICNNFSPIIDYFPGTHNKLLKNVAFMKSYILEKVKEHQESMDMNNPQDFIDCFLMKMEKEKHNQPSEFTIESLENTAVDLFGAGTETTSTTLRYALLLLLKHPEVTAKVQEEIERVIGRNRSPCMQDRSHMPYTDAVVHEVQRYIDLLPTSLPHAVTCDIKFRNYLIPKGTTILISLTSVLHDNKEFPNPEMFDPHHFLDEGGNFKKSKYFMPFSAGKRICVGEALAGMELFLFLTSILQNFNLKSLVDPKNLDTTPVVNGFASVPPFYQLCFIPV
# Procedure, shortened: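 Fluorescence readout of CYP2C9 activity (SF9-expressed human enzyme) at 0.75 h. The primary screen used 10 uM in duplicate, with concentration-response follow-up for actives; acetonitrile was the negative control.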
# [7] = target: human Beta-secretase (BACE), BACE1 (gene 23621) (UniProt P56817); assay: NVS_ENZ_hBACE: NovaScreen (NVS) Enzymatic Assay for human Beta-secretase (BACE) (AID 2283140; active means hit-call score of the fitted dose curve at least 0.9, where 1 is the maximum;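 further: hits are inhibitors that reduce fluorescent substrate signal versus DMSO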)
# Chain of human Beta-secretase (BACE), BACE1 (gene 23621) (P56817 whole entry, looked up): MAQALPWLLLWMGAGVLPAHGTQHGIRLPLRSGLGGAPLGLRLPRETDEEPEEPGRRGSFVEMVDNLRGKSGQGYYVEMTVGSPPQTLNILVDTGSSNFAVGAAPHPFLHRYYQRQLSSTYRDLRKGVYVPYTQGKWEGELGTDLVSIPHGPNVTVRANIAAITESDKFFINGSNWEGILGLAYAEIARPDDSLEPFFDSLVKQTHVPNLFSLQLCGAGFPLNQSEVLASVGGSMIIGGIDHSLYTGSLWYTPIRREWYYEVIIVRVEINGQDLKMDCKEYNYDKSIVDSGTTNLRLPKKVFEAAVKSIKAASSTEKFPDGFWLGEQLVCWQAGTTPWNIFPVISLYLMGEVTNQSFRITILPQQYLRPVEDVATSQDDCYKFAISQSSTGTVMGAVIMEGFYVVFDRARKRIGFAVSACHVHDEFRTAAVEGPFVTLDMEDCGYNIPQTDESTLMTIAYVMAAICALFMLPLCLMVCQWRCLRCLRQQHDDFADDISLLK
# Procedure, shortened: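 Cell-free fluorescence-intensity assay of recombinant BACE1 expressed in SF9 cells, read 1 hour after dosing. Loss of signal indicates reduced protease activity, fitted relative to DMSO negative control. Primary screen at 25 uM in duplicate; actives followed in concentration series.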
compound,measurement,setting,value
CC1=NN(c2ccccc2)C(=O)C1,outcome,[1],inactive
same,outcome,[2],inactive
same,outcome,[3],inactive
same,outcome,[4],inactive
same,outcome,[5],inactive
same,AC50,[6],3.06 µM (active)
Oc1ccc(Cc2ccccc2O)cc1,outcome,[1],inactive
same,outcome,[2],inactive
same,outcome,[3],inactive
same,outcome,[4],inactive
same,outcome,[5],inactive
CCCCc1oc2ccccc2c1C(=O)c1cc(I)c(OCCN(CC)CC)c(I)c1,AC50,[1],22.9 µM (active)
same,AC50,[2],8.86 µM (active)
same,AC50,[3],15.1 µM (active)
same,AC50,[4],4.1 µM (active)
same,AC50,[5],13.4 µM (active)
same,AC50,[7],3.91 µM (active)
